D1 potentiator = enhances dopamine response at the human D1 receptor; P21728; 360,000 compounds, 0.036% hits; potentiation, % at 10 µM; HEK293 TREx D1 cells, calcium flux, dopamine EC20 potentiation; in the data active = potentiation above about 30%; note: 0% is about no effect
Target sequence (P21728 whole entry, looked up): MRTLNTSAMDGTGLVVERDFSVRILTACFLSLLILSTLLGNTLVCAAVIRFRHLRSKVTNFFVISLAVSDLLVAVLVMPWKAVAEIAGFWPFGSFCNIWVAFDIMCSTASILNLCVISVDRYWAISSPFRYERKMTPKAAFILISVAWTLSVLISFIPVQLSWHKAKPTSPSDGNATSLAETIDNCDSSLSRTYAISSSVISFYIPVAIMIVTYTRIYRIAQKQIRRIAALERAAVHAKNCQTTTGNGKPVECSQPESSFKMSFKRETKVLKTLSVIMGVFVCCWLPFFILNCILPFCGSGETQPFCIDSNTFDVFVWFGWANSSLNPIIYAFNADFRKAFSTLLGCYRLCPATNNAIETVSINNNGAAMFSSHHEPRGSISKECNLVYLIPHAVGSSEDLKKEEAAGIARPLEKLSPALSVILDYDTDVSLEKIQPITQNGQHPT
TRHR enhancer = allosterically enhances the human TRH receptor | P34981 | 360,000 compounds, 0.66% hits | enhancement, % at 2 µM | AID 493056 | TRHR cells, fluo-8 calcium fluorescence, EC20 TRH enhancement; in the data active = enhancement above about 30%; note: 0% is about no effect
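Enhancer read-out: after compound pinning and an initial kinetic agonist-mode read, an EC20 of TRH (10 nM final) was injected and fluo-8 calcium signal (Ex 480/Em 530) followed at 1 s/cycle for 100 cycles in TRHR-expressing cells.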
D1 antagonist = antagonists of human D1 dopamine receptor; P21728; HEK293 TREx D1 cells, calcium flux, dopamine EC80; hits give low values; activity change, negative = inhibition, % at 10 µM; 360,000 compounds, 3.2% hits; AID 504652; in the data active = activity change below about -30%; note: % is set by controls: 0 for no effect and ±100 for the full control effect
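Antagonism measured as reduced calcium response to an EC80 dopamine addition following 180 s compound pre-read; cells were inducible HEK293 Trex D1 plated overnight at 30 C, read kinetically at 1 cycle/sec.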
TRHR ag = TRH receptor (human) agonism | P34981 | TRHR cells, calcium flux fluo-8, FDSS agonist mode | activation, % at 2 µM | 360,000 compounds, 0.18% hits | AID 493084; note: 0% is about no effect
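Steps: seed TRHR cells overnight; add fluo-8 no-wash Ca dye, RT 30 min–1.5 h; record 10 s baseline; pin-transfer compounds; monitor fluorescence 1 cycle/s for the agonist window. Calcium increases flag candidate agonists.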
D1 ag = agonists of human D1 dopamine receptor. P21728. HEK293 T-REx D1 cells, calcium flux, agonist mode. activation, % at 2 µM. 360,000 compounds, 1% hits. AID 504660; note: 0% is about no effect
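Tetracycline-induced HEK293 TREx D1 cells, force-coupled to calcium signalling, were dye-loaded with a no-wash calcium kit. Compound was pin-added after a 10 s baseline. Fluorescence was read kinetically at 1 cycle/s for 180 s, with calcium rises flagged as agonism.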
Starred values were filed as active, the others as inactive; . = not tested or not shown. A selection: hits, their analogues and other compounds. The true share with any hit is near 4.7%. Cut-off read from the data, not from the text of the source, unless noted: active = activation above about 30%; inactive = the rest.

SMILES	D1 potentiator	TRHR enhancer	D1 antagonist	TRHR ag	D1 ag
Cc1cc(C(F)(F)F)n2ncc(C(=O)O)c2n1	.	4	-31*	1	4
CCCCOC(=O)Cn1c(=O)n(CC(=O)OCCCC)c2ccccc21	3	-1	-8	-1	1
Cc1nnc2c(N3CCN(c4ccccc4F)CC3)nc3ccccc3n12	-2	7	-4	1	8
O=C(COC(=O)C1CCCN1C(=O)c1cccs1)c1ccccc1 (stereo unspecified)	-2	0	-27	0	1
O=S(=O)(c1ccc(Cl)cc1)N1CCN(C(=S)Nc2ccc(F)c(Cl)c2)CC1	-6	-5	-37*	3	15
CN(Cc1cccs1)C(=O)c1cc(S(=O)(=O)N2CCOCC2)ccc1N1CCCC1	2	0	-31*	0	0
Cc1cc(C)c(OCC(=O)Nc2ccccc2N2CCCCC2)c(C)c1	1	11	4	1	6
CCCCn1c(N)c(N(CC(C)C)C(=O)c2ccc([N+](=O)[O-])o2)c(=O)[nH]c1=O	2	9	28	1	2
CCCCCNc1nc2sc3c(c2c(=O)n1-c1cccc(Cl)c1)CCN(C)C3	-5	-23	-85*	0	0
Cc1ccccc1OCC(=O)OCC(=O)c1ccc[nH]1	-6	-4	-32*	-2	2
CCCN(CCC)CCCNC(=O)C1CCCN(Cc2nc(-c3ccc(Cl)cc3)oc2C)C1 (stereo unspecified)	-4	5	-23	0	21
CC(C)(C)c1ccc(OC(=O)c2cccnc2)cc1	-6	5	4	0	42*
Cc1cccc2cc3c(N)c(C(=O)Nc4ccc(N5CCOCC5)cc4)sc3nc12	-6	9	-8	7	25
Cc1ccc(C)c(CN2C(=O)c3ccccc3S(=O)(=O)c3ccc(C(=O)N4CCc5ccccc54)cc32)c1	-2	-7	6	0	2
Nn1c(SCC(=O)Nc2ccc3c(c2)OCCO3)nnc1-c1ccccn1	-4	4	-36*	0	1
CN(C)c1ccc(NC2=C(Cl)C(=O)c3ccccc3C2=O)cc1	-13	-11	-66*	-1	9
O=C(COC(=O)c1ncc(Cl)c(Cl)c1Cl)NC(=O)c1ccccc1	-2	5	7	0	2
OC(c1cc(-c2ccc(C(F)(F)F)cc2)nc(C(F)(F)F)c1)C1CCCCN1 (stereo unspecified)	13	6	-11	19	158*
CC(=O)c1ccc(S(=O)(=O)NC2CC(=O)N(c3ccc(Cl)cc3)C2)cc1 (stereo unspecified)	-2	-3	-34*	1	13
CN(C)c1ccc(/C=C2\CCC/C(=C\c3ccccc3)C2=O)cc1	0	-5	-19	24	91*
Oc1cccc(/C=N/N2CCN(c3ccccn3)CC2)c1	-1	1	-6	0	2
CCOC(=O)c1cc(S(=O)(=O)N2CCN(c3ccc(C(C)=O)cc3)CC2)[nH]n1	1	-12	-6	0	2
CCOc1ccc(CCNC(=O)C2CCCN(S(=O)(=O)N(C)c3ccc(F)cc3)C2)cc1 (stereo unspecified)	-2	-2	-11	-1	4
Cc1ccc(C)c(N2N=C(C(=O)NCCN3C(=O)S/C(=C\c4cccnc4)C3=O)CCC2=O)c1	8	12	-9	0	0
Cc1ccc(-c2ccc(SCC(=O)NC3CCCC3)nn2)cc1	-3	-3	-31*	-1	3
SMILES	D1 potentiator	TRHR enhancer	D1 antagonist	TRHR ag	D1 ag
COC(=O)C(C)Sc1nc2ccsc2c(=O)n1Cc1ccccc1 (stereo unspecified)	0	-2	-1	-1	5
Cc1cc2c(s1)c1cnn(Cc3ccc(F)c(Cl)c3)c(=O)c1n2C	-4	0	-11	0	0
CC(C)(O)CC[C@@H](O)[C@](C)(O)C1CC[C@@]2(O)C3=CC(=O)[C@]4(O)C[C@@H](O)[C@@H](O)C[C@]4(C)C3CC[C@]12C (stereo partly specified)	6	0	-33*	0	1
CCN(CC)CCN(CC(=O)Nc1c(C)cc(C)cc1C)C(=O)c1ccccc1	-2	0	2	-1	3
CC(=O)N1CCc2nc3sc(C(=O)c4ccc(F)cc4)c(N)c3c(C(F)(F)F)c2C1	1	-3	7	37*	61*
CC(=O)Nc1c(C(=O)Nc2cccc(C)c2)nnn1-c1ccc(C)cc1	-1	-5	-34*	1	11
COc1ccc(/C(=C/Nc2cccc(Br)c2)C(C)=O)cc1OC	-5	41*	-11	-1	-1
CC1(C)OC(=O)C(=CNNc2c(Cl)cc(Cl)cc2Cl)C(=O)O1	-1	31*	-5	-1	2
CCN(CC)C(=O)c1ccc2c(c1)N(Cc1ccccc1)C(=O)CS2=O (stereo unspecified)	0	33*	13	0	-3
COc1cc(N)c(Cl)cc1C(=O)N[C@@H]1CCN(CCCOc2ccc(F)cc2)C[C@@H]1OC	-3	-6	-58*	0	4
CCCOc1ccc(C2c3c(oc4ccccc4c3=O)C(=O)N2c2nnc(C(C)C)s2)cc1 (stereo unspecified)	-1	5	13	0	-1
Cc1ccc(C)c(S(=O)(=O)c2cn(Cc3ccccc3)c3cc(N4CCCC4)c(F)cc3c2=O)c1	-2	-1	-35*	2	2
COCCNC(=S)N1CCC(C(=O)c2ccc3c(c2)OCCO3)CC1	-3	3	10	0	7
CCOc1ccccc1N/C(=N/c1nc(C)cc(C)n1)NC(=O)Nc1ccc(Cl)c(Cl)c1	-9	0	-13	0	0
CCOC(=O)c1ccc(-n2c(CN3CCN(CCO)CC3)nc3ccc([N+](=O)[O-])cc3c2=O)cc1	0	37*	-2	0	13
CCOc1ccc(C2CC(=O)NC(NC(=O)c3ccc(C)cc3)=N2)cc1 (stereo unspecified)	0	35*	19	-1	0
COc1ccc(-c2nn3c(=O)cc(CN4CCN(C(=O)Nc5ccc(C)c(Cl)c5)CC4)nc3s2)cc1	-3	3	-14	1	-1
Cc1ccc2cccc(N=Cc3c(C)[nH]n(-c4ccccc4)c3=O)c2n1	-1	-5	2	-1	0
O=C(Nc1cccc(C(=O)OCc2cc(=O)n3nc(C4CC4)sc3n2)c1)c1ccc(F)cc1	0	4	9	1	4
CCc1cccc(C)c1NC(=O)C1=C(C(=O)O)CCCC1	-9	0	-82*	0	0
C=CCSc1nnc(NC(=O)CN2C(=O)NC3(CCCC3)C2=O)s1	4	-1	10	0	5
CCOc1ccccc1NC(=O)C(C)n1nnc2sc3c(c2c1=O)CCCC3 (stereo unspecified)	5	2	-3	-2	1
CN(C)c1nc(SCC#N)nc(N(C)C)n1	-8	-4	-74*	0	0

Screens (PubChem BioAssay)
